# About 83,000 compounds went through this panel and 20% of them were active in at least one assay; those are over-represented in the sample as a whole.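 Step 1: grow cells in 96-well plates. Step 2: add test compound at a single concentration. Step 3: incubate 48 h. Step 4: record percent growth.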 Values without a mark were called inactive. Calls of active or inactive are those of the source. Rule for the calls: active = growth percent below 10; inactive = the rest.
# System: HL-60(TB) leukemia
# Assay: NCI-60 one-dose screen, 48 h (100 = growth as untreated, 0 = no growth, -100 = all killed)
# Conditions: 10 µM unless noted
row,Structure (SMILES),growth
1,CCN(CC)CCOC(COc1cc(C)cc(C)c1)COc1cc(C)cc(C)c1,20.3%
2,Clc1cc2c(nn1)Nc1ccccc1S2,102%
3,Cc1cc(NC(=O)COC(=O)c2sc3cc(F)ccc3c2Cl)no1,107%
4,COc1cc(-c2nc3ccc(C)cc3[nH]2)ccc1OCC(=O)N=Nc1c(O)[nH]c2ccccc12,-34.3% (active)
5,CC(=O)OC(C(=O)c1ccccc1)c1ccccc1 (stereo not given),114%
6,O=C(Nc1ccc2c(c1)-c1ccccc1C2)C1CC(=O)N(c2ccc3c(c2)OCO3)C1 (stereo not given),112% [50 µM]
7,COc1cc(/C=C2\COc3ccc(-c4ccccc4)cc3C2=O)cc(OC)c1,42.9%
8,CN(C)c1ncnc2c1cnn2C,108%
9,O=[N+]([O-])c1ccccc1/C=N\NC(=S)N/N=C/c1ccccc1[N+](=O)[O-],9.57% (active)
10,CCCCC1COc2cccc3c(SCC(=O)N(C)c4cccc5ccccc45)cc[n+]1c23 (stereo not given),89.8%
11,O=C1/C(=C\C(Cl)=C/c2ccc([N+](=O)[O-])cc2)SC(=S)N1CCc1ccc(O)cc1,2.21% (active)
12,N=C1CCC(=N)c2c1c(O)c1ccccc1c2O,129%
13,COc1ccc2c(c1)O/C(=C\c1cccc(OCC(=O)Nc3nc4c(s3)CCCC4)c1)C2=O,27.4%
14,CCCCC/C(=C\c1ccccc1)C1OC(C)C(C)O1 (stereo not given),115%
15,C[C@@H]1C(=O)N(C[C@@H](Cc2ccccc2)NC(=O)OCc2ccccc2)[C@]1(Cc1ccccc1)C(=O)OCc1ccccc1,13.1%
16,Cc1cc(=O)oc2cc(OC(=O)N3CCN(C)CC3)ccc12,106%
17,CCOC(=O)C1=C(CCl)NC(=O)NC1c1ccc2c(c1)OCO2 (stereo not given),56.9%
18,CCOC(=O)c1cn2ncnc(Oc3ccc(NC(=O)NCCN(CC)CC)c(Cl)c3)c2c1C,100%
19,C=C1C(=O)O[C@H]2[C@H]1CC/C(COC(=O)NCCc1ccc(Br)cc1)=C\CC[C@@]1(C)O[C@@H]21,-14% (active)
20,COc1cc2ncnc(-n3ncc4cc(NC(=O)Nc5ccccc5)ccc43)c2cc1OC,-15.9% (active)

row,Structure (SMILES),growth
1,Oc1ccc2ccccc2c1CN1CCOCC1,105%
2,CCc1ccc2c(c1)N(CCO)C1=C(C(=O)OC1)C2c1cc(OC)c(OC)c(OC)c1 (stereo not given),-26.4% (active)
3,CCCCCCCCCCCCCCCCCCOc1ccccc1CC(=O)OCC[N+](C)(C)C,-38% (active)
4,Nc1nc(N)c2nc3c(nc2n1)CCCCCCCCCC3,33.4%
5,CCC1C[N+]2=C(c3cc(OC)c(OC)cc3CC2)c2c1cc1n2CCc2cc(OC)c(OC)cc2-1 (stereo not given),8.26% (active)
6,N#CCCN1C/C(=C/c2ccccc2)C(=O)/C(=C/c2ccccc2)C1,43.2%
7,COc1cc(Cl)c(C)cc1NC(=O)c1cc2ccccc2cc1O,9.27% (active)
8,CCOC(=O)C1(CC(C)C)CCOC1=O (stereo not given),96.9%
9,CCCCCCCCCCCCCCCCCCNC(=O)[C@H]1CSC(c2ccc(OC)cc2O)N1 (stereo not given in full),34.4%
10,CC(=O)c1ccccc1NC(=O)C(C)(c1ccccc1)c1ccccc1,94.3%
11,CC(C)=CCc1ccc(O)c(=O)cc1C(C)C,-1.27% (active)
12,CC(=O)Nc1ccc(Cl)cc1Cl,109%
13,COc1ccc(CC(=O)c2ccc(O)cc2O)cc1,106%
14,O=C1Nc2ccccc2/C1=C\c1c[nH]c2ccc(Br)cc12,73.1%
15,COc1cc(/C=N/NC(=O)c2ccc3nc(-c4ccc(Cl)cc4)[nH]c3c2)cc(OC)c1OC,44.9%
16,C=C1C(=O)O[C@H]2[C@H]1CC/C(COC(=O)CCCC(=O)OC/C1=C/CC[C@@]3(C)O[C@H]3[C@H]3OC(=O)C(=C)[C@@H]3CC1)=C\CC[C@@]1(C)O[C@@H]21,-41.8% (active)
17,CCCCOc1nc2ccc(OC)cc2cc1-c1cc(-c2ccc(Cl)cc2)nc(-c2ccc(Cl)cc2)c1,103%
18,Nc1cc2ccncc2c2ccccc12,90%
19,Cc1ccc(-c2c(Br)c(OC(=O)CO[C@@H]3C[C@H](C)CC[C@H]3C(C)C)c(-c3ccc(C)cc3C)c(Br)c2OC(=O)CO[C@H]2C[C@@H](C)CC[C@@H]2C(C)C)c(C)c1,101%
20,Cc1cc[c-]cc1.Fc1c[c-]c(-c2ccccn2)c(F)c1.[Pt+2].c1ccc(P(C[PH+](c2ccccc2)c2ccccc2)c2ccccc2)cc1,-25.7% (active)

# — PubChem BioAssay (NCI)
